Source: PubChem BioAssay AID1259415 (National Center for Advancing Translational Sciences (NCATS), 2018)
Out of some 410,000 compounds screened, about 18,000 (4.4%) were called active. About 7% were inconclusive and are not listed. The sample holds actives, similar compounds and a random draw of the others, so the mix is not that of the screen. Rule as the data show it: active = activity change below about -60%; inconclusive = no clear call, values can overlap the other calls; inactive = above about -39%.

Test: qHTS Assay for inhibitors of the human cytomegalovirus (HCMV)
Settings: HFF cells, HCMV-luciferase reporter, 72 h; at 57.5 µM; stronger effect = lower value
Method in brief: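 HFF cells seeded 16 h at 37C, treated with compounds, infected with luciferase-reporter HCMV at MOI 1 PFU/cell; luciferase read at 72 h post infection, normalized to buffer-only and Salinomycin controls.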
% is scaled to controls: 0 for no effect and ±100 for the full control effect.

| Compound | activity change, negative = inhibition |
| --- | --- |
| Cc1ccc(-n2c(=O)c3cccnc3n2CC(=O)Nc2ccccc2C(F)(F)F)cc1C | -5.4% (inactive) |
| COc1cc(C(C(=O)NC2CCCC2)N(Cc2ccccc2)C(=O)c2snc(C(N)=O)c2N)ccc1O (stereo not drawn) | -99.2% (active) |
| CCCCCCNCCn1cnc2c(N)ncnc21 | -40% (inactive) |
| CC1C(C)N(C(=O)CCl)c2ccccc2N1C(=O)CCl (stereo not drawn) | -38.8% (inactive) |
| CCOc1cc(CNC(=O)c2sc3ncnc(N(C)C4CCCCC4)c3c2C)ccc1OC | -22.8% (inactive) |
| O=C(NC1CC(=O)N(c2ccc(F)cc2)C1)c1ccc(S(=O)(=O)N2CCCC2)cc1 (stereo not drawn) | -23.1% (inactive) |
| COC(=O)Cc1nnn2c1[C@H](C)[C@H](c1ccccc1[N+](=O)[O-])OCC2 | -4.47% (inactive) |
| CCOc1ccc(N(Cc2ccccc2)C(=O)c2nc(SCC)ncc2Cl)cc1 | -68.2% (active) |
| COc1ccc(C)cc1Nc1nc2ccccc2c2nnc(C)n12 | 18.4% (inactive) |
| CCOC(=O)c1c(NC(C)=O)c2c3c(sc2n1Cc1c(C)cc(C)cc1C)CCCC3 | -73.8% (active) |
| COc1ccc(SSc2ccc(OC)cc2C(=O)O)c(C(=O)O)c1 | 4.79% (inactive) |
| Cc1ccnc(NC(c2ccc(C(F)(F)F)cc2)c2ccc3cccnc3c2O)c1 (stereo not drawn) | -97.9% (active) |
| CC(C)Nc1nc(NCCOc2ccccc2Cl)c2sccc2n1 | -35.9% (inactive) |
| Cc1ccc2nc(-c3ccc(Br)cc3)cn2c1 | -89.7% (active) |
| O=C(Nc1ccc(N2CCN(C(=O)c3ccccc3)CC2)c(Cl)c1)c1ncn[nH]1 | -25.4% (inactive) |
| CCOc1ccc(NC(=O)C(=O)NCCc2csc3nc(-c4ccccc4F)nn23)cc1 | 18.8% (inactive) |
| Cc1ccc2nc(COc3ccc(NC(=O)COc4ccccc4F)cc3)cc(=O)n2c1 | 20.4% (inactive) |
| CCc1nc2nc(C)cc(Nc3ccc(F)c(Cl)c3)n2n1 | -29.5% (inactive) |
| Cc1cccc(N=Nc2c(O)[nH]c3ccc(F)cc23)c1 | 101% (inactive) |
| CCc1cccc(NC(=O)CN(C)S(=O)(=O)c2ccc3[nH]c4c(c3c2)CCCC4)c1 | 3.8% (inactive) |
| O=C(NC1CCCCC1)c1ccc(Cn2c(SCc3ccccc3)nc3cccnc32)cc1 | 13.4% (inactive) |

| Compound | activity change, negative = inhibition |
| --- | --- |
| O=S(=O)(c1ccc(C2CCCCC2)cc1)N1CCN(c2ccc(Cl)c(Cl)c2)CC1 | 9.35% (inactive) |
| CC(C)NC(=O)c1ccccc1S(=O)c1ccccc1C#N (stereo not drawn) | -72.2% (active) |
| CCc1ccc(NC(=O)C(C)OC(=O)/C=C/c2cccc([N+](=O)[O-])c2)cc1 (stereo not drawn) | 7.98% (inactive) |
| COc1ccc(C2Nc3ccccc3C(=O)N2c2ccc(Cl)cc2)cc1Cn1cc([N+](=O)[O-])cn1 (stereo not drawn) | 8.39% (inactive) |
| Cc1ccc(-c2nnc(SCC(=O)NCc3ccccc3)nc2-c2ccc(C)cc2)cc1 | -16.5% (inactive) |
| CC(=O)N1C[C@@H](CO)[C@@H](N(C)C(=O)c2ccco2)C[C@H]1c1ccccc1 | -4.23% (inactive) |
| COCCN(C(=O)CCC(=O)Nc1nccs1)C(C(=O)NC(C)(C)C)c1ccc(Cl)cc1 (stereo not drawn) | -6.27% (inactive) |
| Cc1cc(C)c(NC(=O)CSc2nc3nccnc3c(=O)n2CCc2c[nH]c3ccccc23)c(C)c1 | -19.7% (inactive) |
| COc1cccc(NC(=S)NC(=O)c2c(Cl)c(C)nn2C)c1 | 12.6% (inactive) |
| CCc1ccc(-c2nc(SCC(=O)NC3CCCC3)n[nH]2)cc1 | -90.7% (active) |
| CCc1ccc(CNC(=O)c2ccc(CS(=O)c3ccc(Br)cc3)o2)cc1 (stereo not drawn) | 10.6% (inactive) |
| Cc1nn(CC(=O)NCCc2ccccc2)c(=O)c2c1sc1ccccc12 | 0.0704% (inactive) |
| O=C(Nc1cccc2c1N(C(=O)c1ccco1)CCC2)c1ccco1 | -39.1% (inactive) |
| Cc1cc(OCC(=O)NCC2(N(C)C)CCCCC2)cc(C)c1Cl | -11.2% (inactive) |
| CC(=O)c1cccc(OCC(=O)OCC(=O)Nc2cc(S(=O)(=O)N3CCCCC3)ccc2C)c1 | 9.96% (inactive) |
| N#Cc1cccc(NC(=O)CN2CCCCCC2)c1 | -11.3% (inactive) |
| CC(NC(=O)c1cccc(S(=O)(=O)N2CCc3ccccc3C2)c1)c1ccco1 (stereo not drawn) | -21.6% (inactive) |
| CC1C(=O)N(Cc2ccccc2)c2ccccc2N1C(=O)c1ccccc1 (stereo not drawn) | -73.6% (active) |
| Fc1cccc(-n2ncc3c2ncn2nc(-c4ccccc4Cl)nc32)c1 | -25.2% (inactive) |
| CC(C)(C)OC(=O)N1CCC(c2c(C(=O)NCCc3ccsc3)cnn2-c2ccc(F)cc2F)CC1 | 0% (inactive) |
| COc1ccc(CNC(=O)Cc2coc3ccc(C(C)C)cc23)cc1 | -6.28% (inactive) |

| Compound | activity change, negative = inhibition |
| --- | --- |
| COc1cccc(CNCCc2c[nH]c3ccccc23)c1OCc1ccccc1F | -99.3% (active) |
| O=C(CCCN1C(=O)/C(=C/c2ccco2)SC1=S)Nc1ccccc1 | -96.7% (active) |
| COc1ccc(CN2C(=O)C(NC(=O)c3cccc(C)c3)(C(F)(F)F)N=C2c2ccccc2)cc1 (stereo not drawn) | -8.44% (inactive) |
| O=C(NCc1ccccc1)c1ccc2c(c1)nc1n2CCCCC1 | 27.3% (inactive) |
| COc1cc2c(cc1OC)C(COc1ccc(F)cc1)N(C(=O)c1ccccc1F)CC2 (stereo not drawn) | -11.8% (inactive) |
| CC(C)NC(=O)c1nnc2n1CCN(C(=O)C1(c3ccc(Cl)cc3)CCCC1)C2 | -2.1% (inactive) |
| Cc1nn(-c2ccc([N+](=O)[O-])cc2)c(N)c1-c1ccccc1 | -65.4% (active) |
| COc1ccccc1-c1ccnc2[nH]n(-c3ccccc3)c(=O)c12 | -8.55% (inactive) |
| Cn1sc(=O)c2cc(S(=O)(=O)NC3CC3)ccc21 | -82.6% (active) |
| COc1cccc(C(=O)N(Cc2cccc(Cl)c2)Cc2ccco2)c1 | -7.17% (inactive) |
| Cc1ccc(Cl)cc1N1CCN(C(=O)c2cnc3c(-c4ccc(F)cc4)c(C)nn3c2C)CC1 | 7.36% (inactive) |
| Cc1c(Cl)cccc1NC(=O)Cn1cc(C(=O)c2cccs2)c2ccccc21 | -95.6% (active) |
| COC(=O)c1cc2n(n1)CCCNC2=O | 14.4% (inactive) |
| CC12CCC3C(CCC4CC(=O)CCC43C)C1CC(=NO)C2=O (stereo not drawn) | 16.3% (inactive) |
| CCOC(=O)c1c(NC(=O)COC(=O)c2ccc(S(=O)(=O)C(F)F)cc2)sc(C(=O)N(C)C)c1C | 6.79% (inactive) |
| Cc1ccc(Oc2cc(NC(=O)CCCn3nc(C)c([N+](=O)[O-])c3C)cc([N+](=O)[O-])c2)cc1 | 3.84% (inactive) |
| Cc1ccc(-c2onc(C)c2C)cc1S(=O)(=O)Nc1ccccn1 | 52.8% (inactive) |
| CNC(=S)N/N=C/c1ccc(N2CCOCC2)s1 | 26.5% (inactive) |
| COc1ccc(CCNC(=O)c2cn(C)c3ccc(S(=O)(=O)N(C)C4CCCCC4)cc3c2=O)cc1OC | 7.75% (inactive) |
| CN(c1ccccc1)S(=O)(=O)c1ccc(C(=O)N2CCN(c3ccccc3Cl)CC2)cc1 | -25.5% (inactive) |
| CCCNC(=O)c1ccc(Cn2c(SCC(N)=O)nc3ccccc3c2=O)cc1 | 4.58% (inactive) |

| Compound | activity change, negative = inhibition |
| --- | --- |
| COc1cccc(NC(=O)CN2C(=O)c3ccccc3Sc3ncccc32)c1 | 35.8% (inactive) |
| O=C(CN1C(=O)COc2ccc(S(=O)(=O)N3CCOCC3)cc21)N1CCN(c2cccc(Cl)c2)CC1 | -4.92% (inactive) |
| Nc1nonc1-n1nnc(C(=O)N/N=C/c2cc(Br)ccc2O)c1CSC1=NCCS1 | -103% (active) |
| CCOC(=O)[C@]12Cc3ccccc3[C@H]1N(C1CCCCC1)C(=O)c1cc(OC)ccc12 | -101% (active) |
| O=C(c1ccc2c(c1)N(Cc1ccc(Cl)cc1)C(=O)c1ccccc1S2(=O)=O)N1CCCCC1 | -15.9% (inactive) |
| Cc1ccc(N(CC(=O)NCc2ccc(Cl)cc2)S(=O)(=O)N(C)C)cc1 | -16.9% (inactive) |
| O=C(NCC(c1cccs1)N1CCOCC1)c1cc(Cl)ccc1[N+](=O)[O-] (stereo not drawn) | -16.2% (inactive) |
| COc1ccc(-c2cc(C(=O)NCc3cc(OC)c(OC)c(OC)c3)[nH]n2)cc1 | 3.93% (inactive) |
| O=C(CNC(=O)COc1ccccc1)NCCc1ccccn1 | 31.2% (inactive) |
| O[C@H]1C[C@H](c2ccc(Cl)cc2)N(Cc2cccs2)C[C@@H]1n1cc(C2CC2)nn1 | 15% (inactive) |
| CCC(CC)NC(=O)/C=C/c1cccc([N+](=O)[O-])c1 | -60.1% (active) |
| Cc1ccc(S(=O)(=O)N2[C@@H](c3cccc4ccccc34)C(C(=O)O)=C[C@H]2C(C)(C)C)cc1 | -14.1% (inactive) |
| O=C(CC(c1cccs1)N1Cc2ccccc2C1=O)Nc1ccc(F)cc1F (stereo not drawn) | 5.86% (inactive) |
| CCn1c(CNC(=O)c2ccccc2)nnc1SCC(=O)N1CCN(c2ccccc2)CC1 | -25.6% (inactive) |
| CCn1cc(C(=O)NCc2ccccc2)c(=O)c2cc(S(=O)(=O)N3CCCCC3)ccc21 | 1.38% (inactive) |
| Cc1cc(C(=O)OCC(=O)Nc2c(F)cccc2F)c(C)n1C1CC1 | -2.16% (inactive) |
| COc1cc(C(=O)NCC(c2ccc(Cl)cc2)N2CCOCC2)cc(OC)c1OC (stereo not drawn) | 3.59% (inactive) |
| Cc1ccc(Nc2c(-c3ccc(C)s3)nc3ccccn23)cc1 | 74.5% (inactive) |
| CCC(=O)Nc1ccc(C)cc1-c1nc2ccccc2n(Cc2ccccc2)c1=O | 13.6% (inactive) |
| O=C(c1ccc(Cl)cc1)n1nc(-c2cccnc2)nc1NCc1ccc(F)cc1 | 4.96% (inactive) |
